Some test systems named below: DU-145 prostate; K-562 leukemia; MALME-3M melanoma; MDA-MB-231 breast; RXF 393 renal; SF-268 CNS; SF-295 CNS; SF-539 CNS; UACC-257 melanoma; M14 melanoma; HCT-15 colon; HT29 colon; SNB-75 CNS; SNB-19 CNS; U251 CNS; PC-3 prostate; SK-MEL-5 melanoma; UACC-62 melanoma; LOX IMVI melanoma; SK-MEL-28 melanoma.
Holding throughout (assay): NCI-60 one-dose screen, 48 h (100 = growth as untreated, 0 = no growth, -100 = all killed)
What all share (conditions): 10 µM unless noted

Each structure is given as a SMILES string. About 83,000 compounds went through this panel and 20% of them were active in at least one assay; those are over-represented in the sample as a whole.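 Testing used 96-well plates and a 48-hour single-concentration exposure. Example: -40 means 40% of the starting cells died.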 Values without a mark were called inactive. The source made the active and inactive calls. The calls were made as follows: active = growth percent below 10; inactive = the rest.

`COc1ccc2[nH]c(O)c(N=Nc3nc(-c4ccc(C#N)cc4)cs3)c2c1`: the growth with DU-145 prostate is 52.9%; in the experiment with K-562 leukemia, 67.7%; in the experiment on MALME-3M melanoma, 15.1%; with MDA-MB-231 breast, 59.7%; in the experiment on RXF 393 renal it was 38%; in the experiment with SF-268 CNS, 82.6%. In addition, the growth in the experiment on SF-295 CNS was 68.8%; with SF-539 CNS, 48.9%; in the experiment on UACC-257 melanoma, 70.6%; in the experiment with M14 melanoma, 82.3%; in the experiment on HCT-15 colon, 68%; with HT29 colon, 79.1%. The growth is -3.1% (active) in the experiment with SNB-75 CNS; 77.2% in the experiment on SNB-19 CNS; 15.2% in the experiment with U251 CNS; 85.7% with PC-3 prostate; 53.7% in the experiment on SK-MEL-5 melanoma; 72.7% in the experiment with UACC-62 melanoma. Further, the growth was 37.6% in the experiment with LOX IMVI melanoma and 68.9% in the experiment on SK-MEL-28 melanoma.
As for `COc1ccc(C2=Nc3c(N)nc(N)nc3NC(c3ccc(Oc4nc(Nc5ccc(F)cc5)nc(N(C)C)n4)c(OC)c3)C2)cc1` (stereo not given), the growth with DU-145 prostate was 68.8%; in the experiment on K-562 leukemia, 29.5%; with MALME-3M melanoma it was 83.1%; in the experiment with MDA-MB-231 breast, 43.3%; with RXF 393 renal, 12.1%; in the experiment on SF-268 CNS, 61.6%. The growth is 85.7% with SF-295 CNS; 71.9% in the experiment on SF-539 CNS; 70.5% in the experiment with UACC-257 melanoma; 93.4% in the experiment on M14 melanoma; 48.7% in the experiment with HCT-15 colon; 46.4% with HT29 colon. In addition, the growth with SNB-75 CNS is 51%; in the experiment with SNB-19 CNS, 76.5%; in the experiment on U251 CNS, 65.3%; in the experiment on PC-3 prostate it was 49.1%; in the experiment on SK-MEL-5 melanoma it was 51.5%; with UACC-62 melanoma, 98.3%. In addition, the growth with LOX IMVI melanoma is 63.1%; in the experiment with SK-MEL-28 melanoma it was 93.2%.
In the case of `COC(=O)c1c(C(=O)OC)c2c3ccccc3c3ccccc3n2c1C(=O)C(C)(C)C`, the growth with DU-145 prostate is 95.7%; with K-562 leukemia it was 47.1%; with MALME-3M melanoma, 100%; in the experiment with MDA-MB-231 breast it was 73.5%; with RXF 393 renal, 82.3%; in the experiment with SF-268 CNS, 89.3%. In addition, the growth is 81.7% in the experiment on SF-295 CNS; 83.3% in the experiment with SF-539 CNS; 94.8% in the experiment on UACC-257 melanoma; 74.3% in the experiment with M14 melanoma; 46.6% in the experiment on HCT-15 colon; 71.9% in the experiment with HT29 colon. The growth with SNB-75 CNS is 83.5%; with SNB-19 CNS it was 96.2%; in the experiment on U251 CNS, 85.3%; in the experiment on PC-3 prostate, 35.3%; with SK-MEL-5 melanoma, 46.8%; with UACC-62 melanoma, 50.1%. For the same compound, the growth is 81.4% in the experiment with LOX IMVI melanoma and 92.5% in the experiment with SK-MEL-28 melanoma.
On to `COc1nc(N)ncc1-c1ccc2ncnc(N3CCc4cc(F)c(Cl)cc43)c2c1`, for which the growth in the experiment on DU-145 prostate is 30.6%; with K-562 leukemia, 31.6%; in the experiment with MALME-3M melanoma, 64.3%; in the experiment with MDA-MB-231 breast, -22.7% (active); in the experiment with RXF 393 renal, -46.2% (active); in the experiment with SF-268 CNS it was 54.2%. The growth was 17.9% with SF-295 CNS; 1.76% (active) with SF-539 CNS; 78.8% in the experiment on UACC-257 melanoma; 62.4% in the experiment with M14 melanoma; 23.7% in the experiment with HCT-15 colon; 36.7% with HT29 colon. The growth was -52.7% (active) with SNB-75 CNS; 1.32% (active) in the experiment on SNB-19 CNS; -44.9% (active) in the experiment on U251 CNS; 66.3% in the experiment on PC-3 prostate; 57.5% in the experiment on SK-MEL-5 melanoma; 50% in the experiment on UACC-62 melanoma. Besides, the growth was 14.5% in the experiment with LOX IMVI melanoma and 31.3% in the experiment on SK-MEL-28 melanoma.
With `CS(=O)(=O)Nc1cncc(-c2ccc3ncnc(NCc4ccccc4)c3c2)c1`, the growth with DU-145 prostate was 55.2%; in the experiment on K-562 leukemia it was 33.6%; in the experiment on MALME-3M melanoma, 27.8%; in the experiment on MDA-MB-231 breast it was 40%; in the experiment with RXF 393 renal, 35.6%; in the experiment on SF-268 CNS it was 31.7%. The growth with SF-295 CNS was 42.8%; in the experiment with SF-539 CNS, 23.9%; in the experiment on UACC-257 melanoma, 74.5%; in the experiment on M14 melanoma, 49%; with HCT-15 colon, 64.3%; in the experiment on HT29 colon, 65.1%. The growth in the experiment on SNB-75 CNS is 5.11% (active); in the experiment with SNB-19 CNS it was 39%; with U251 CNS it was 22.1%; in the experiment on PC-3 prostate it was 42.1%; in the experiment on SK-MEL-5 melanoma it was -82.9% (active); in the experiment with UACC-62 melanoma it was 29.2%. For the same compound, the growth in the experiment with LOX IMVI melanoma is 35.9%; with SK-MEL-28 melanoma, 40.3%.
As for `COc1ccc(-c2cc(-c3cc(OC)c(OC)c(OC)c3)[nH]c(=O)c2C#N)cc1`, the growth in the experiment with DU-145 prostate was 93%; with K-562 leukemia, 79.1%; in the experiment on MALME-3M melanoma it was 29.7%; in the experiment on MDA-MB-231 breast it was 1.65% (active); in the experiment on RXF 393 renal it was 14.6%; in the experiment on SF-268 CNS, 54.3%. The growth is 59.1% in the experiment with SF-295 CNS; -18.3% (active) with SF-539 CNS; 96.4% in the experiment on UACC-257 melanoma; 96.7% in the experiment on M14 melanoma; 81% in the experiment with HCT-15 colon; 103% in the experiment with HT29 colon. For the same compound, the growth with SNB-75 CNS was -22.4% (active); with SNB-19 CNS it was 8.18% (active); in the experiment on U251 CNS, 42.2%; with PC-3 prostate, 70.9%; in the experiment with SK-MEL-5 melanoma, 64.9%; in the experiment with UACC-62 melanoma, 59.3%. Moreover, the growth with LOX IMVI melanoma was 40.2%; with SK-MEL-28 melanoma, 51.9%.
As to `COc1ccc([C@H]2C(C(=O)c3ccc(Cl)cc3)C3(N[C@@H]2c2ccccc2)C(=O)Nc2ccccc23)cc1` (stereo not given in full), the growth is 52% in the experiment on DU-145 prostate; 18.8% with K-562 leukemia; 32.2% in the experiment with MALME-3M melanoma; 25.8% in the experiment on MDA-MB-231 breast; 15.8% with RXF 393 renal; 37.3% with SF-268 CNS. For the same compound, the growth with SF-295 CNS is 15.2%; with SF-539 CNS it was 34.5%; with UACC-257 melanoma it was 44%; in the experiment with M14 melanoma, 53%; in the experiment with HCT-15 colon, 16.4%; with HT29 colon it was 9.82% (active). For the same compound, the growth in the experiment on SNB-75 CNS is 35%; in the experiment on SNB-19 CNS it was 42.2%; with U251 CNS, 36.5%; in the experiment with PC-3 prostate, 36.9%; in the experiment with SK-MEL-5 melanoma, 26%; in the experiment on UACC-62 melanoma, 9.8% (active). For the same compound, the growth with LOX IMVI melanoma was 12.2%; in the experiment with SK-MEL-28 melanoma it was 49.7%.
With `c1n[nH]cc1-c1nc2ccc3[nH]ncc3c2c2c1CC1(CCOCC1)CC2`, the growth with DU-145 prostate was 41.6%; in the experiment on K-562 leukemia, 39.5%; with MALME-3M melanoma it was 22.6%; in the experiment on MDA-MB-231 breast, 59.4%; in the experiment with RXF 393 renal, -15.8% (active); in the experiment with SF-268 CNS, 34.4%. For the same compound, the growth with SF-295 CNS was 65.8%; in the experiment with SF-539 CNS, 26.6%; in the experiment with UACC-257 melanoma, 53%; in the experiment with M14 melanoma, 23.9%; with HCT-15 colon, 39%; in the experiment on HT29 colon it was 25.9%. The growth with SNB-75 CNS was 6.74% (active); in the experiment on SNB-19 CNS, 37.4%; in the experiment with U251 CNS, 29.3%; with PC-3 prostate, 47.4%; with SK-MEL-5 melanoma, 29%; in the experiment with UACC-62 melanoma it was 14%. Moreover, the growth in the experiment on LOX IMVI melanoma was 29.2%; in the experiment with SK-MEL-28 melanoma, 27.1%.

The record behind these values is PubChem BioAssay (NCI).
